Laboratory results from ChEMBL document CHEMBL4513216, “Probing the Open Global Health Chemical Diversity Library for Multistage-Active Starting Points for Next-Generation Antimalarials” (ACS Infect Dis, 2020).
About 8,600 (12%) of roughly 69,000 compounds showed an effect of 50% or more. This is one part of a sample in which strong results are shown more often than they occur.

Tested on: Plasmodium berghei
Test: Screen against P. berghei liver stage (PbLuc), transformed with Luciferase, at 10uM
Assay type: functional, HepG2
Details: tested at 10 uM

Row | Structure (SMILES) | INHIBITION [%]
1 | OCCOCc1n[nH]c2c1CN(Cc1ccco1)C2 | 23.3
2 | CN(Cc1cnn(C)c1)C(=O)CN1CCCC(Cn2cncn2)C1 (stereo not drawn) | 7.67
3 | COCc1cc(CNC(=O)c2cccc3c2OCC3)n[nH]1 | 14.6
4 | COc1ccc2c(c1)NC(C1CCNCC1)NS2(=O)=O (stereo not drawn) | 19.3
5 | CC(=O)NCc1nnc2n1CCN(c1nc(C)nc3sccc13)CC2 | 55
6 | Nc1ncccc1C(=O)NCc1cccc(Br)c1 | 68.9
7 | O=C(Nc1ccccn1)NC1CCN(c2ccccc2OC(F)F)C1 (stereo not drawn) | 67.8
8 | CC(C)NC(=O)N1CCC2(CCC(=O)N2CCN2CCCC2)CC1 | 5.04
9 | CN1CCCC(CCC(=O)N2CCc3[nH]c(-c4ccccc4)nc3C2)C1 (stereo not drawn) | 23
10 | CCC(=O)N1CCCN(Cn2nc(C)c(Br)c2C)CC1 | 56.1
11 | CCc1n[nH]c(C2CN(Cc3nc(C4CC4)no3)CCO2)n1 (stereo not drawn) | 64.9
12 | O=C([C@H]1CC[C@@H]2[C@@H](CCN2Cc2nccs2)O1)N1CCCCO1 | 19.5
13 | CCn1c(CC2CCN(C(=O)C3COCCO3)CC2)nn(C)c1=O (stereo not drawn) | 9.56
14 | Cc1nc(N(C)C)ncc1C(=O)NCCCn1nccc1C1CC1 | 27.5
15 | Cc1c(F)cccc1S(=O)(=O)NCC(C)(C)CC(C)O (stereo not drawn) | -11.9
16 | CC(NCc1cccc(COC2CCCC2)c1)c1cnn(C)c1 (stereo not drawn) | -0.448
17 | Cc1cc(N2CCCN(C(=O)Cc3cccnc3)CC2)ccn1 | 58.6
18 | CCc1nc(C(=O)N2CC(C(C)C)Nc3ccccc32)c[nH]1 (stereo not drawn) | 3.13
19 | CCc1nnc(C2Cc3ccccc3CN2Cc2ncc(Cl)n2C)o1 (stereo not drawn) | 1.84
20 | CCOCC(=O)N1CC[C@H]2OCC[C@@]2(COc2ncccc2F)C1 | -23.4
21 | OC(COCc1ccco1)CN1CCc2c(ncn2C2CC2)C1 (stereo not drawn) | -58.7
22 | CN1CC2(CCN(c3ncnc4c3CCNC4)CC2)OC1=O | 49.5
23 | NC(=O)CN1CCCN(C(=O)Cc2ccc(F)cc2)CC1 | 5.03
24 | CCCc1cc(=O)[nH]c(SCc2ccccn2)n1 | 3.93
25 | CC(C)c1noc(C(C)N2CCN(Cc3nnc(C4CC4)o3)CC2)n1 (stereo not drawn) | 0.914
26 | COc1ccc(CCNC2CCCN(Cc3noc(C)n3)C2)cc1 (stereo not drawn) | 35.9
27 | CCc1oc2ccc(NS(C)(=O)=O)cc2c1C(=O)OC | 12.8

Row | Structure (SMILES) | INHIBITION [%]
28 | CNC(=O)c1cc2c(nc1NCC(C)C)CCN(C)CC2 | 48.7
29 | CC(c1ccc2c(c1)OCCO2)N(C)C(=O)c1ccnnc1 (stereo not drawn) | -4.21
30 | CC(C)n1cc(C(=O)N2CCC(n3cc(C(C)(C)C)nn3)CC2)cn1 | 29.8
31 | COCCC(=O)N1CC[C@@H]2O[C@@H](C)C[C@H]2C1 | 18.8
32 | COCCN1C[C@@H]2CC[C@H]1CN(C(=O)c1ccc(Cl)cc1)C2 | 66.1
33 | O=C(Nc1cccc(CN2CCOC2=O)c1)N1CCCCCC1 | -4.12
34 | CCn1cnnc1CNC(=O)NC(C)c1ccccn1 (stereo not drawn) | 57.8
35 | Cc1cnn(CC2CCCN2C(=O)c2csc(-c3nnc[nH]3)n2)c1 (stereo not drawn) | -73.2
36 | Cc1occc(=O)c1OCC(=O)N1CCc2ccccc2C1 | -8.04
37 | NC(=O)CCN1CCc2onc(-c3ccccc3F)c2C1 | -62.1
38 | CN(Cc1ccco1)C(=O)CN1CCOC(Cn2cccn2)C1 (stereo not drawn) | -53.5
39 | O=C(Nc1ccccc1Cl)N1CCN(CC2CC2)[C@@H]2CS(=O)(=O)C[C@@H]21 | 52.2
40 | COc1cc(C(=O)NS(=O)(=O)c2cc(Cl)sc2Cl)ccc1OC(F)F | 93.6
41 | CCn1cc(C(=O)Nc2cc(C)ccc2C)cn1 | 3.04
42 | O=C1CC(c2ccsc2)c2cnn(C3CCCC3)c2N1 (stereo not drawn) | 6.09
43 | O=C(CCc1cc2n(n1)CCCNC2)N1CCC(N2CCOC2=O)CC1 | -39.2
44 | Cc1ccc(-n2cc(S(=O)(=O)Nc3cccc(C(=O)O)c3C)cn2)cc1 | 68
45 | CC(C)C[C@@H](CO)n1cc(-c2cnc(-c3ccco3)nc2)nn1 | -6.83
46 | C=C(C)COc1cccc(CNCCc2c[nH]cn2)c1 | 29.1
47 | Cc1ccc(Cn2cc(C)c(N)n2)cc1 | 8.53
48 | Cc1cc(N2CCCC2)nc(CNS(=O)(=O)Cc2ccccc2)n1 | 81
49 | O=C(NCC(F)(F)F)c1ccncc1 | -6.67
50 | CC(OCC1CC1)C(=O)Nc1cccc(C(=O)Nc2ccccn2)c1 (stereo not drawn) | 36.5
51 | CC(CC#N)n1ccc(C(F)(F)F)n1 (stereo not drawn) | -6.3
52 | Cc1noc2ncnc(NC(CC(C)(C)C)c3cccnc3)c12 (stereo not drawn) | 23.5
53 | CC(Cn1cncn1)Nc1ccc(-c2nccn2C)nn1 (stereo not drawn) | 9.91
